Assay results: the supplement of paper PMC6555819

What was measured:
Assay in all cases: PBM binding z-score (relative to random genomic background probes); higher = stronger binding; sequences stand for … in GC…GCGATTGACAGCGTAGAATGAAGG
[1] = test system: PPARg:RXRa DBDmut IVT, anti-RXR (DBD mutation: RXRa K156A/R161A, NR concentration 270 nM, RXRa partner concentration 90 nM)
Procedure, shortened: (§1)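 For binding z-scores, the reference was random background probes on custom Agilent 4×180K protein-binding microarrays. These arrays were incubated 1 h with ligand-free nuclear receptor dimers in PBS pH 7.4, 2% milk, 0.02% Triton X-100, 1 mM DTT, 0.2 mg/mL BSA and 0.4 mg/ml salmon testes DNA. Fluorescence was scanned after antibody detection of each partner (one per run) and regression-normalized.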

[2] = test system: PPARg:RXRa IVT, anti-PPARg (NR concentration 270 nM, RXRa partner concentration 90 nM)
Procedure, shortened: as §1

[3] = test system: PPARg DBDmut:RXRa IVT, anti-PPARg (DBD mutation: PPARg1 K132A/R137A, NR concentration 270 nM, RXRa partner concentration 90 nM)
Procedure, shortened: as §1

[4] = test system: PPARg DBDmut IVT, anti-PPARg (DBD mutation: PPARg1 K132A/R137A, NR concentration 270 nM)
Procedure, shortened: as §1

[5] = test system: PPARg homodimer (NR concentration 180 nM)
Procedure, shortened: as §1

[6] = test system: PXR:RXRa (NR concentration 270 nM, RXRa partner concentration 90 nM)
Procedure, shortened: as §1

[7] = test system: PXR homodimer (NR concentration 270 nM)
Procedure, shortened: as §1

[8] = test system: RARa:RXR (NR concentration 270 nM, RXRa partner concentration 90 nM)
Procedure, shortened: as §1

[9] = test system: RARa homodimer (NR concentration 270 nM)
Procedure, shortened: as §1

[10] = test system: RARb:RXRa (NR concentration 270 nM, RXRa partner concentration 90 nM)
Procedure, shortened: as §1

Sequence	PBM binding z-score [1]	PBM binding z-score [2]	PBM binding z-score [3]	PBM binding z-score [4]	PBM binding z-score [5]	PBM binding z-score [6]	PBM binding z-score [7]	PBM binding z-score [8]	PBM binding z-score [9]	PBM binding z-score [10]
ATATGTATGTTAGCTGGGGTCATTCAGACTAGGC	2.2	2.3	1.51	1.76	1.82	5.63	2.99	5.55	0.578	2.6
AGAATGAGGTTAAGATCAGGGAAACAGAATACAT	2.82	2.83	1.43	0.885	0.847	1.38	0.732	2.08	0.481	2.01
ACTATTAGTTGACTAAGGGCAACCGATACGACGC	0.0727	0.783	0.688	0.819	0.638	0.652	0.92	0.766	0.98	1.53
CCTTACGGGTCACTGAAAGGTTATAGCATTTGGA	2.95	4.1	1	1.09	3.7	5.03	0.223	6.33	0.617	4.51
ATCGAAAGTTCGAGGTGAGTATAGAGAAAGGGAA	-0.474	0.844	0.383	0.642	0.238	0.98	0.157	1.01	-0.05	2.53
ATCACTAGGTAAAGTTCAGTGAAAGATCGATAGA	3.89	3.29	1.1	0.944	1.33	1.91	1.73	1.48	1.19	2.7
TCATATAGGTAAAAGGTTAAAGTCGGTGTGGTAA	4.98	5.34	1.14	1.22	2.21	3.01	1.15	4.32	2.65	2.64
ACTTACGGGTCAACGAGGTTATAGCACGCGTATA	3.5	4.09	1.65	1.55	2.55	5.1	3.34	5.39	1.16	4.13
GTACCAAGGTGAATAGGTCGTTCATGAGTAGGCG	1.96	2.71	0.421	-1.06	0.765	0.908	-0.0414	1.62	-0.236	2.12
ATCCAAAGGTCGTGAGGTGAGTATACAGAAAGGC	0.752	2.92	1.39	0.827	1.97	3.64	0.629	4.91	1.46	4.4
AGAATGAGGTTACCAATGATCAGGGAAACGCTTG	3.69	3.24	1.14	0.416	0.494	1.05	-0.11	1.83	0.362	2.03
CGTCCAAGGTCAGTGCTAGGTCAGTGAAAGCATT	2.24	2.77	-0.328	-1.29	3.27	3.4	0.647	4.37	0.898	4.79
AATACAGGGTCACTAGGGCAGAGTAGGTACGAAT	4.88	6.25	2.07	2.29	3.08	3.51	1.1	4.65	1.32	4.27
CGTCCAAGGTCAAAGGTCCGTGAAGAGATGACGG	3.4	4.24	0.753	0.764	2.99	4.61	1.12	5.96	0.563	5.32
CCTTACGGGTCACTCCTGGTTATAGCATCGGAGT	2.58	3.35	0.273	-0.731	1.77	2.67	0.0261	3.18	0.288	3.55
CCTCGGAGGACAACAGGAGCTCAGAGCTGCCAGA	0.0652	-0.614	-1.06	-2.08	-0.744	-0.836	-0.522	-0.894	-0.387	0.83
TATACAGGGTCAAAGCCCAGAGTACGAATGTCGA	2.27	4.44	3.06	1.86	2.91	3.69	0.241	4.55	0.678	4.28
AGAATGAGGTTATTGAGATCAGGGAATTGCGGTC	3.5	2.93	0.606	0.563	0.709	1.57	0.864	1.84	0.342	1.63
CCGAGTAGGTTATGGGGCATTCACGCAACGGTGA	3.46	3.48	0.0074	-0.799	1.81	-0.0726	-0.244	0.125	0.665	1.06
AGAATGAGGTTACCAAAGATAAGGGAAACGCTTG	3.63	3.34	0.848	0.91	1.01	0.851	0.109	1.68	0.445	1.73
AGAATGAGGTTATAGGTAGATCAGGGAAGAAAGT	2.86	2.76	1.2	1.03	1.63	1.52	1.49	1.93	1.46	1.72
TAGCCTAGGTCATTGGGCCAGTTTAGTACGCATC	2.53	3.45	-0.6	0.202	0.893	1.71	-0.11	2.11	-0.422	3.52
TCTAGTTGGTCAAAGGTCACACTCTCGAAATGCG	3.65	6.05	1.12	1.37	5.48	5.85	1.74	7.41	3.43	4.92
